ELG1 repair inh: blocks ELG1-dependent DNA repair in HEK293T cells; Potency, µM (series often up to 46.1 µM), for the others: at the top dose activity change, negative = inhibition, hits mostly inhibitors; HEK293T ELG1-luciferase reporter, luminescence, 16 h; DNA damage induced by 5-fluorouridine; AID 504467; 330,000 tested, 2.3% active; note: % is set by controls: 0 for no effect and ±100 for the full control effect; nearly all actives have a fitted effect of over 55% in size
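Overnight (16 hr) co-exposure of 2,000 cells/well to 5-fluorouridine and compound at 37 °C preceded detection. Luciferase was quantified via ONE-Glo luminescence; loss of signal denotes inhibition.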
FLuc counter: inhibits or activates purified firefly luciferase, miR-21 counter-screen; Potency, µM (highest dose often 57.5 µM), without a hit: at the highest dose activity change, negative = inhibition, hits mostly inhibitors; P08659; 360,000 tested, 6.9% active; purified FLuc, Km substrates, luminescence inhibition;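 note: plate controls were vehicle for no effect and reference inhibitor for full effect; nearly all actives have a fitted effect of over 55% in size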
Target sequence (P08659 whole entry, looked up): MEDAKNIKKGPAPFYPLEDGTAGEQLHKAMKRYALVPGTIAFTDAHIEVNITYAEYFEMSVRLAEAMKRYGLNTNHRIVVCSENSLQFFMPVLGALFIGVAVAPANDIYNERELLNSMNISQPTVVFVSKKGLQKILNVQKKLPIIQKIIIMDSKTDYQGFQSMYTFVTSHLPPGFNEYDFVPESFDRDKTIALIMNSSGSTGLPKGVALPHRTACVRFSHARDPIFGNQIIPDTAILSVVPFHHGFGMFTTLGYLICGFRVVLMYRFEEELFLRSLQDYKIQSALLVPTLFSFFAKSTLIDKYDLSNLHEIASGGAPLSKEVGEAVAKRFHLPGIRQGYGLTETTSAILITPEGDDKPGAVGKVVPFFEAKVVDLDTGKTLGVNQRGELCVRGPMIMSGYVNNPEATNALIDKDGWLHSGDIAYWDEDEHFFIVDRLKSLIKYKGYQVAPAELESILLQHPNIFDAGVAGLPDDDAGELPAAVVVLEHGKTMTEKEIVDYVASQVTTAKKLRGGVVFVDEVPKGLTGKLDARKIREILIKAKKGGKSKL
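Biochemical qHTS of compounds, final roughly 60 µM downward over six points, against 10 nM purified firefly luciferase using Km concentrations of substrates (10 uM D-luciferin, 10 uM ATP) in Tris acetate pH 7.5 buffer; luminescence output.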
ELG1 genotox: genotoxicity induction in ELG1-luciferase HEK293T cells. HEK293T ELG1-luciferase reporter, luminescence, 16 h. Potency, µM (titrated, usually from 46 µM), inactives show at the top dose activity change, positive = activation, most hits filed as activators. 330,000 tested, 1.3% active; note: % of control where 0% means no effect; nearly all actives have a fitted effect of over 60% in size
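DMSO vehicle served as control against compound-treated ELG1-luciferase HEK293T cells; exposure lasted 16 hr at 37 °C and 5% CO2, followed by ONE-Glo luminescence detection after 30 min.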
Rab9 prom act: activators of Rab9 promoter | Huh7 Rab9 promoter-luciferase reporter, luminescence, 24 h | Potency, µM (doses to about 9.22 µM), for inactives: at the top dose activation, negative = inhibition, actives largely listed as activators | 320,000 tested, 2.8% active | AID 485297; note: % of control where 0% means no effect; nearly all actives have a fitted effect of over 60% in size
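Stable Rab9-luc Huh7, 1500 cells/well, 2 h settle; cmpd in DMSO, 24 h, 37 °C/5% CO2; luciferase reagent 10 min RT; luminescence.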
SMN2 splice up: SMN2 splice variant enhancement. HEK293 SMN2-luciferase splicing reporter, luminescence, 30-36 h. 210,000 tested, 2.8% active. Potency, µM (doses to about 46.1 µM), without a hit: at the top dose activity change, positive = activation, most hits filed as activators; note: % of control where 0% means no effect; nearly all actives have a fitted effect of over 55% in size
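HEK293 cells carry an SMN2 […]–luciferase reporter in which exon 7 inclusion puts luciferase in frame. Cells were plated 10-12 h before compound addition, then incubated 30-36 h at 37C. ONE-Glo luminescence was read; sodium butyrate at 4.5 mM final served as control.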
NPC1 prom act: activates the NPC1 promoter. Huh7 NPC1 promoter luciferase reporter, 24 h. Potency, µM (titrated, usually from 9.22 µM), inactives show at the highest dose activation, usual class: activators. 320,000 tested, 2.4% active; note: % of control where 0% means no effect; nearly all actives have a fitted effect of over 60% in size
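Luminescence read-out of NPC1 promoter-driven luciferase in stably transfected Huh7 cells; compounds delivered in DMSO and left 24 h at 37C, 5% CO2, qHTS titration format.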
An asterisk follows results filed as active; u = inconclusive; x = no result given. Only some compounds are listed: those with a hit (about 9.4% of all), similar ones and a draw of the others. Calls come from the whole dose curve; as a rule, active = well fitted curve in the direction sought with a large enough effect; inconclusive = small, poorly fitted or top-dose-only effect, or another doubt; inactive = no such curve, though single readings can be large; an effect the other way counts as inactive or inconclusive. Potency is the fitted concentration of half-maximal effect.

SMILES	ELG1 repair inh	FLuc counter	ELG1 genotox	Rab9 prom act	SMN2 splice up	NPC1 prom act
Cc1c(CCC(=O)NCCc2ccccc2F)c(=O)oc2cc(O)ccc12	x	-18%	x	x	3%	x
Oc1ccc(CNc2cccc(F)c2F)c2cccnc12	x	9%	x	-17%	x	-17%
Cc1cccc(N(C)S(=O)(=O)c2nnc(NC(=O)c3ccco3)s2)c1	7%	0%	4%	0%	x	-1%
CC(=O)c1cccc(NC(=O)C2CCCN(S(=O)(=O)c3cccc4cccnc34)C2)c1 (configuration not stated)	16µM*	-1%	-16%	5%	-4%	-2%
O=C(O)c1ccc(-n2c(O)c(C=C3N=c4ccccc4=N3)sc2=S)cc1	u	13µM*	-3%	-2%	x	1%
Cc1cccc(N2CCN(C(=O)C3CCN(Cc4nc(-c5ccc(Cl)cc5)oc4C)CC3)CC2)c1C	x	-13%	x	x	x	x
O=C(CSc1ncc(-c2ccc(F)cc2)[nH]1)N1CCCCC1	u	u	u	u	11µM*	28%
Cn1cc(S(=O)(=O)Nc2ccc3c(c2)OCCO3)cn1	u	u	u	12%	x	-4%
O=C(Nc1ccc2c(c1)CCCN2C(=O)c1ccccc1)c1ccccc1Br	-8%	u	-9%	-1%	x	-4%
Cc1ccc(-c2cc(C(=O)NCCCN3CCCC3)c3ccccc3n2)cc1C	u	u	u	-9%	x	0%
O=C(COC(=O)c1ccco1)Nc1ccccc1	5%	u	-1%	-4%	12%	-2%
CCNC(=S)N1CCN(c2nc(-c3cccc(OC)c3)cs2)CC1	u	19µM*	-8%	3%	x	3%
O=C(NCc1ccccc1)c1cccc(COc2ccccc2Cl)c1	u	15µM*	u	1.8µM*	13µM*	1.8µM*
CCn1c(SCC#N)nc2c(c1=O)C1(CCCC1)Cc1ccccc1-2	-15%	5%	-5%	5%	2%	-7%
Cc1ccc(-c2csc(=Nc3cccnc3)n2CCCN2CCCC2=O)cc1C	u	-1%	0%	-6%	17%	0%
Cc1ccc(CSC2=Nc3ccccc3C3=NC(CCC(=O)N4CCN(c5ccccc5)CC4)C(=O)N23)cc1 (configuration not stated)	x	-4%	x	x	28%	x
O=C1CCNc2ccc(-c3ccccc3)cc21	u	15µM*	u	22%	u	u
CCCCCc1ccc(S(=O)(=O)Nc2cc(C)ccn2)cc1	10µM*	1%	-5%	-17%	x	-1%
CC(C)(C)c1ccc(C(=O)N2CCN(CCNC(=O)C(=O)NCc3ccc(Cl)cc3)CC2)cc1	12µM*	2%	-8%	-10%	x	-4%
COc1nc(OC)nc(N2CCC(C(=O)NCc3ccco3)CC2)n1	-14%	-1%	-1%	-5%	6%	-2%
Clc1ccc(-c2nnc(SCc3ccon3)o2)c(Cl)c1	u	1.2µM*	1.2µM*	0.5µM*	2.8µM*	0.35µM*
O=C(N/N=C1\CCc2ccccc21)c1ccc(O)cc1	u	7.6µM*	4.6µM*	2.8µM*	18µM*	2.8µM*
O=C(N/N=C/C1CCCCC1)c1cc(Cl)ccc1O	-17%	12µM*	3%	-7%	-11%	-4%
O=C(NC1CC1)C(=O)c1c[nH]c2ccccc12	u	-1%	6%	18%	x	18%
O=c1cnnc(N/N=C/c2c[nH]c3ccccc23)[nH]1	-1%	-1%	5%	-10%	-2%	2%
Clc1cc(NCc2cccs2)ccc1N1CCOCC1	u	u	18µM*	u	u	u
